# Screening data as filed in PubChem BioAssay.
# Only some compounds are listed: those with a hit (about 12% of all), similar ones and a draw of the others.
# G9a inh – qHTS Assay for Inhibitors of Histone Lysine Methyltransferase G9a; G9a H3K9 monomethylation, AlphaScreen, 2 h; Histone-lysine N-methyltransferase EHMT2 (Homo sapiens), Q96KQ7; Potency, µM (highest dose often 102 µM), inactives show top-dose activity, negative = inhibition, most hits filed as inhibitors; 350,000 tested, 8.8% active; also: % is scaled to controls: 0 for no effect and ±100 for the full control effect; nearly all actives have a fitted effect of over 75% in size
# Target sequence (Q96KQ7 913-1193 limits assumed): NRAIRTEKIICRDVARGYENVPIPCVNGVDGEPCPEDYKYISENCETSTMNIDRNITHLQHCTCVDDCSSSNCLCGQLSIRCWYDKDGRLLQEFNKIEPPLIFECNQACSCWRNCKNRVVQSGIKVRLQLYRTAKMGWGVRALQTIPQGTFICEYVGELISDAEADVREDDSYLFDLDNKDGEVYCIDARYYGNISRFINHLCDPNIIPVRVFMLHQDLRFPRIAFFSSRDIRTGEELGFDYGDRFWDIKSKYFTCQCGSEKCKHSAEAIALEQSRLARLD
#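 Enzyme 20 nM + cpd, 15 min RT; add b-H3K9 pep 500 nM / SAM 20 uM; 2 h RT; anti-H3K9me1 Ab 0.5 ug/mL + SA donor / anti-rabbit acceptor beads 20 ug/mL each, 10 min; AlphaScreen read.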
# JMJD2A Tudor inh – qHTS Assay for Inhibitors of JMJD2A-Tudor Domain. Lysine-specific demethylase 4A (Homo sapiens), O75164. Potency, µM (top dose mostly 114 µM), inactives show at the top dose activity change, negative = inhibition, most hits filed as inhibitors. AlphaScreen JMJD2A-Tudor / H3K4me3 peptide binding. 390,000 tested, 4.4% active; also: % is scaled to controls: 0 for no effect and ±100 for the full control effect; nearly all actives have a fitted effect of over 50% in size
# HP1b binding inh – HTS for Inhibitors of HP1-beta Chromodomain Interactions with Methylated Histone Tails | Chromobox protein homolog 1 (Homo sapiens), P83916 | AlphaScreen HP1-beta / biotin-H3K9me3 peptide binding | Potency, µM (doses to about 114 µM), for the others: top-dose activity change, negative = inhibition, actives largely listed as inhibitors | 390,000 tested, 0.56% active; also: nearly all actives have a fitted effect of over 70% in size
# Target sequence (P83916 whole entry, looked up): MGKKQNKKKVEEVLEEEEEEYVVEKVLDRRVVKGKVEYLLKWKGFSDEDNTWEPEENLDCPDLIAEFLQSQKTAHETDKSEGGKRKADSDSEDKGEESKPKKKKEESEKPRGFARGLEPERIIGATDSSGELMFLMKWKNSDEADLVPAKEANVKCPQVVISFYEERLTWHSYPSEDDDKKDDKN
#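 HP1-beta protein (50 nM final) preincubated 30 min at room temperature with biotinylated H3(1-18)K9me3 peptide (50 nM) in PBS pH 7.4, 0.01% Tween-20, then compound added for 30 min. AlphaScreen streptavidin donor/nickel chelate acceptor beads (10 ug/mL final), 30 min dark, luminescence read.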
# TDP1 inh – qHTS Assay for Inhibitors of Tyrosyl-DNA Phosphodiesterase (TDP1). Tyrosyl-DNA phosphodiesterase 1 (Homo sapiens), Q9NUW8. recombinant TDP1, AlphaScreen DNA substrate cleavage. Potency, µM (top dose mostly 130 µM), for the others: at the highest dose activity change, negative = inhibition, most hits filed as inhibitors. 350,000 tested, 0.28% active; also: % is scaled to controls: 0 for no effect and ±100 for the full control effect; nearly all actives have a fitted effect of over 40% in size
#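 Recombinant human Tdp1 (E. coli-expressed, 1 nM final) preincubated with compounds 15 min at room temperature, then 5'-biotin/3'-phosphotyrosine-FITC DNA substrate (15 nM final) added for 5 min. AlphaScreen beads (10 ug/ml final) added 10 min; cleavage lowers signal.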
# BAZ2B inh – qHTS Assay for Inhibitors of BAZ2B. Bromodomain adjacent to zinc finger domain protein 2B (Homo sapiens), Q9UIF8. AlphaScreen BAZ2B-H3K14Ac peptide displacement. Potency, µM (titrated, usually from 114 µM), for inactives: at the top dose activity change, negative = inhibition, usual class: inhibitors. 360,000 tested, 4.4% active. AID 504333, 2011; also: % is scaled to controls: 0 for no effect and ±100 for the full control effect; nearly all actives have a fitted effect of over 60% in size
#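 Complex of BAZ2B and biotin-H3K14Ac (50 nM apiece) forms over 30 min at RT, then faces library compounds up to 110 uM for another 30 min; AlphaScreen beads added, 20 min dark incubation, luminescence read.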
# Sfp inh – qHTS Assay for Inhibitors of Bacillus subtilis Sfp phosphopantetheinyl transferase (PPTase) | 4'-phosphopantetheinyl transferase ffp (Bacillus subtilis), Q9F4F7 | Biochemical Sfp PPTase activity, qHTS | Potency, µM, for inactives: largest response in the series, negative = inhibition, actives largely listed as inhibitors | 310,000 tested, 3.5% active;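 also: the enzyme is Sfp with the accession as filed and its product quenches rhodamine fluorescence; 0% = enzyme reaction without inhibitor and -100% = no enzyme wells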
#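 Reaction rates are the 30-min fluorescence difference (ex 525, em 598 nm) in wells containing 15 nM Sfp, 5 uM rhodamine-CoA and 12.5 uM BHQ-2-YbbR at pH 7.6 with 10 mM MgCl2.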
# * hit, by the source's call; ? = inconclusive; / = not tested or not shown; [ ] = another dose, or the depositor's remark. Calls follow the shape of the dose curve; as a rule, active = well fitted curve in the direction sought with a large enough effect; inconclusive = small, poorly fitted or top-dose-only effect, or another doubt; inactive = no such curve, though single readings can be large; an effect the other way counts as inactive or inconclusive. Potency is read from the fitted curve at half-maximal effect.
SMILES,G9a inh,JMJD2A Tudor inh,HP1b binding inh,TDP1 inh,BAZ2B inh,Sfp inh
CCOC(=O)C1CCN(c2nc3ccccc3n2CC(=O)c2ccccc2)CC1,27%,-8%,15%,-4%,-13%,0%
Cc1noc(C)c1-c1ccc2ncnc(NCc3ccc(-c4ccccc4)cc3)c2c1,/,-32%,/,11%,/,-3%
COc1ccc(/C=C2\Sc3ccc(C(=O)NCc4cccnc4)cc3N(C)C2=O)cc1OC,?,?,2%,8%,?,-17%
O=C(CCCn1c(=S)[nH]c2ccccc2c1=O)N1CCCCC1,?,56µM*,35%,0%,4%,-1%
Cc1cnc(CNc2ccnc(-c3cccc(C#N)c3)n2)cn1,1%[0.501 µM],/,/,/,/,-17%
COc1ccc(C(=O)Nc2ccc3nc4c(c(Nc5ccc(OC)c(OC)c5)c3c2)CCCC4)c(OC)c1,-20%[59 µM],?,-20%,9%,?,/
Cc1nc2n(c(=O)c1CCN1CCC(c3noc4cc(F)ccc34)CC1)CCCC2O (stereo not drawn),30µM*,/,/,/,/,/
CCc1ccc(NC(=O)C(Cc2ccccc2)NS(=O)(=O)c2ccc3c(c2)c(=O)n(C)c(=O)n3C)cc1 (stereo not drawn),-30%[59 µM],-22%,14%,7%,-17%,/
CCN1CCN(c2ccc(NC(=O)CCc3c(C)nc4c(-c5ccc(F)cc5)c(C)nn4c3C)cc2)CC1,?,?,-11%,0%,?,-3%
CC(C)=CCn1cnc2c1C(NOCc1ccccc1)=NCN2,/,/,/,11%,/,-25%
Oc1ccccc1C1=Nc2nc3ccccc3n2C(c2ccccc2)C1 (stereo not drawn),13µM*,?,4%,12%,?,-23%
C/C(=N\Nc1nc(C(C)(C)C)cs1)c1ccc(O)cc1,32µM*,?,-22%,9%,?,50µM*
CCOC(=O)c1c(S(=O)(=O)N2CCCC(C(=O)NCc3cccc(OC)c3)C2)c(C)n(C)c1C (stereo not drawn),8%[59 µM],?,21%,-1%,-1%,/
CCN=C1S/C(=C\c2ccc(N3CCOCC3)cc2C)C(=O)N1CC,-1%[59 µM],-12%,22%,0%,-12%,5%
CCn1c(SCC(=O)N/N=C(\C)c2ccncc2)nnc1-c1ccccc1,3%[0.501 µM],-3%,20%,4%,6%,-6%
CCc1cccc(NC(=O)c2cc3c(=O)oc4ccc(C)cc4c3s2)c1,-6%[59 µM],-11%,22%,-5%,-5%,/
COc1cccc(OCCSc2nc3ccccc3n2CC(=O)N2CCOCC2)c1,?,-26%,3%,6%,-32%,/
Cc1cc(N)ccc1-n1c(C)ccc1C,14µM*,?,-23%,0%,-3%,-9%
O=C(N/N=C/c1ccc(Sc2nc3ccccc3[nH]2)o1)c1ccncc1,45µM*,-13%,?,8%,-6%,-5%
Cc1oc2c(O)c(O)ccc2c(=O)c1-c1ccc(Cl)cc1,5µM*,-29%,17%,/,?,-18%
Brc1ccc(-c2nc3ncccn3c2Nc2ccc3c(c2)OCCO3)o1,?,?,-5%,8%,50µM*,-20%
CCC(=O)Nc1sc2c(c1C(=O)Nc1ccc(Br)cc1)CCCCC2,?,?,22%,-6%[12.3 µM],-18%,/
CC(c1ccccc1F)n1cc(C(=O)NCCc2ccco2)nn1 (stereo not drawn),50µM*,-15%,19%,0%,-12%,-16%
O=C(c1cc2ccccc2cc1O)N1CCCC1,9%,-10%,28%,/,1%,15%
CCC(c1nnnn1Cc1cccs1)N1CCN(C2CCCC2)CC1 (stereo not drawn),-29%[12.7 µM],-20%,45%,-2%,-5%,-17%
SMILES,G9a inh,JMJD2A Tudor inh,HP1b binding inh,TDP1 inh,BAZ2B inh,Sfp inh
O=C(/C=C/c1ccc(Br)cc1)c1ccc(NC2=NCCCS2)cc1,?,?,-15%,-7%,?,40µM*
Cc1ccc(NC(=O)CSc2nc3ccc(Nc4nc(N5CCOCC5)nc(N5CCOCC5)n4)cc3s2)cc1,35µM*,-18%,17%,1%,-20%,?
CCCCn1c2ccc(F)cc2c2nnc(SCCN3CCOCC3)nc21,40µM*,-18%,26%,/,-6%,56µM*
Cc1ccc(CNc2ncnc3ccc(-c4ccc5c(c4)OCO5)cc23)o1,/,45µM*,/,3%,/,/
O=C1C=C(c2cccc3c2oc2ccccc23)C[C@@H](c2ccc(F)cc2)C1,-3%[0.501 µM],-18%,16%,0%,-4%,/
O=C(Nc1ccc(N2CCOCC2)cc1)c1cc2c(s1)CCCCC2,32µM*,79µM*,?,3%,?,6%
O=C(c1cnccn1)N1CCC2(CC1)CN(c1ncccn1)C2,1%[12.7 µM],/,/,/,/,21%
CCOc1ccc(Cc2c(C)[nH]c3ccc(C(=O)O)cc3c2=S)cc1,13µM*,25µM*,18%,3%,-36%,56µM*
O=C(C[n+]1ccccc1)N/N=C/c1ccc(C(=O)O)cc1,?,-30%,52%,0%,79µM*,/
O=C(O)c1ccc2c(c1)C(=O)N([C@H](Cc1c[nH]c3ccccc13)C(=O)O)C2=O,0%[12.7 µM],-25%,/,3%,-6%,15%
CCOC(=O)CSc1nc(Cc2ccccc2)nc2ccccc12,209%,70%,196%,-6%,85%,-9%
COc1ccc(CNC[C@H]2O[C@@H](n3cnc4c(N)ncnc43)[C@H](O)[C@@H]2O)cc1OC,/,-15%,46%,1%,/,/
CCOC(=O)N1CCC(N(CCN(C)C)C(=S)Nc2cc(Cl)cc(Cl)c2)CC1,?,-6%,31%,6%,79µM*,-24%
Cc1cccc(N2CCN(C(=O)c3ccc4c(c3)NC(=O)C(CSCc3cccc(F)c3)N4)CC2)c1C (stereo not drawn),10µM*,/,/,1%,?,89µM*
O=C(c1cn(CCOc2ccccc2F)c2ccccc12)C1CCCCC1,45%[59 µM],-10%,54%,3%,9%,/
O=S(=O)(Nc1cc(Sc2cccc3cccnc23)c(O)c2ccccc12)c1ccccc1,1.6µM*,/,/,0%,?,10µM*
CCn1c(SCc2ccc(C)cc2)nnc1-c1cnccn1,-11%[59 µM],-1%,32%,5%,1%,5%
